HIF-2a block = HIF-2a reporter inhibitors, primary screen, luminescence, 786-0 RCC cells. 786-0 RCC cells HIF-2a reporter, luciferase luminescence, overnight. inhibition, % at 18.8 µM. 360,000 tested, 0.72% active;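 active = inhibition of the luminescence signal of 40% or more relative to plate controls, in a single-dose primary screen at 18.75 µM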
Peg3 promoter = Peg3 promoter-driven luciferase inhibitors, primary screen, cell-based, HeLa, luciferase luminescence. HeLa PEG-Prom luciferase reporter, overnight. inhibition, % at 20 µM. 360,000 tested, 1.7% active. AID 588405, 2011;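 active = inhibition of at least 50% at 20 µM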
KKLEB cytotox = cytotoxicity in KKLEB CF airway cells, primary screen, cytotoxicity control for CF NF-kB inhibitor project, cell-based, uHTS, fluorescence assay plates; KKLEB CF airway cells viability, ATPlite luminescence, overnight; stronger effect = lower value; cells stimulated with P. aeruginosa culture filtrate; activity change (cytotoxicity), % at 5 µM; 360,000 tested, 0.36% active; AID 602141, 2011;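 active = corrected activity change at or below -50% at 5 µM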
TROY NFkB inh = inhibitors of TROY-driven NF-kB signaling, primary screen, Q293 LMP1-TROYcd cells, NF-kB luciferase, uHTS; Q293 LMP1-TROYcd NF-kB luciferase reporter, 4 h; inhibition, % at 10 µM; 360,000 tested, 0.98% active;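 active = compounds whose plate-normalised and pattern-corrected inhibition of the luciferase reporter signal at the single screening dose is 50% or more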
CF NFkB inh = inhibitors of PAF-induced NF-kB signaling, primary screen, cell-based, GFP fluorescence, uHTS | KKLEB NF-kB-GFP reporter, GFP fluorescence overnight | inhibition, % at 5 µM | 360,000 tested, 0.86% active;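 active = at least 50% inhibition at 5 µM, scaled per plate between neutral and stimulator controls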;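 note: PAF is a Pseudomonas aeruginosa culture filtrate used as stimulus; plate controls were PAF-stimulated DMSO wells for no effect and unstimulated DMSO wells for full effect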
TWEAK Fn14 block = inhibitors of TWEAK-Fn14 signaling, primary screen, luciferase reporter cells, uHTS. TWEAK-stimulated Fn14 reporter cells, luciferase luminescence, 8 h. inhibition, % at 10 µM. 360,000 tested, 2% active. AID 1159606, 2016; in the data active = inhibition above about 50%
The depositor's hits bear a star; / = not tested or not shown. This is a sample that favours compounds with a hit; in the whole collection about 3.9% have one here.

SMILES | HIF-2a block | Peg3 promoter | KKLEB cytotox | TROY NFkB inh | CF NFkB inh | TWEAK Fn14 block
c1cncc(-c2ccc3ncnc(NCc4cccs4)c3c2)c1 | 17 | 11 | -11 | 11 | 7 | 20
CC(=O)N1CCc2cc(Br)cc(S(=O)(=O)NCCCN(C)Cc3ccccc3)c21 | 15 | -12 | -5 | -4 | 7 | 98*
O=C1[C@H]2[C@@H](c3ccc(C(F)(F)F)cc3)N[C@]3(CCCN(CC4CCCCC4)C3=O)[C@H]2C(=O)N1Cc1ccccc1 | -2 | 20 | -8 | 15 | 7 | -2
CCOC(=O)c1sc(NC(=O)CN2C(=O)C3CC=CCC3C2=O)nc1C (configuration not stated) | 15 | 89* | 2 | 2 | 12 | 24
COc1ccc2[nH]c3c(N4CCC(O)(c5cccc(C(F)(F)F)c5)CC4)ncnc3c2c1 | -7 | 57* | -9 | 64* | -17 | 75*
CN(C)CCNc1ncnc2oc(-c3ccccc3)c(-c3ccccc3)c12 | 4 | 71* | -21 | -47 | 27 | -54
CCCCS(=O)(=O)N1CCCC(C(=O)Nc2ccc(Cl)cn2)C1 (configuration not stated) | 17 | 9 | 4 | 5 | 0 | 85*
O=C(Nc1ccccc1)N1CCCc2ccccc21 | -25 | -12 | -14 | -1 | 6 | 8
Cc1[nH]c2ccc(C(=O)NCCCN3CCOCC3)cc2c1C | 0 | -1 | -12 | -2 | 14 | 4
Cc1ccc(C)c(CN2CCC(CNC(=O)Nc3cccc(Cl)c3C)CC2)c1 | 12 | 13 | -15 | -5 | 10 | 12
COc1cc(CNC(C)c2ccccc2)cc(Br)c1OCc1ccc(F)cc1 (configuration not stated) | 16 | 59* | -29 | -7 | 40 | 4
COc1ccccc1CNC(=O)CCCn1nc(C)n2ccnc2c1=O | 9 | -6 | -6 | 1 | 26 | -9
FC(F)(F)c1cnc(NNC(=S)Nc2ccccc2Cl)c(Cl)c1 | 26 | 40 | -13 | 59* | 40 | 51*
COc1ccc(S(=O)(=O)N2CCCN(C)CC2)cc1 | 5 | -24 | 8 | -24 | -12 | 30
Cc1ccc(O)c(N)c1 | -58 | -148 | -2 | 37 | -12 | 34
Cc1c(C(=O)c2ccc(Cl)c(Cl)c2)cnc2cc3c(cc12)OCO3 | 8 | 1 | -4 | -1 | -11 | -6
CCN(CC)CCOc1c(Br)ccc2c1sc1nc3n(c(=O)c12)CCC3 | -26 | 10 | 12 | -35 | -18 | -30
COc1ccc(C(=O)COC(=O)CCS(=O)(=O)c2ccc(C)cc2)c(OC)c1 | 21 | 10 | 4 | -9 | 6 | 7
COc1cc(/C=N/NC(=O)c2nnn(-c3nonc3N)c2C(C)C)ccc1OCc1ccc(F)cc1 | -2 | -148 | 14 | 38 | -13 | 76*
COc1cc(C)c(CN2CCC(Cc3ccccc3)CC2)cc1C | 24 | 3 | 0 | 10 | -1 | -6
CC[C@@H](NS(=O)(=O)c1ccc(C)cc1)C(=O)Oc1ccc2c3c(c(=O)oc2c1)CCC3 | 12 | 0 | 6 | 34 | -8 | -12
CC/C(O)=C1\C(=O)CC(C)(C)CC1=Nc1ccccc1C | -35 | -13 | 2 | -4 | 1 | 12
Cn1nc([N+](=O)[O-])nc1Oc1ccccc1F | 16 | 17 | 21 | 7 | -15 | 6
CCOC(=O)c1cnn(-c2ccccc2)c1-c1ccccc1 | 6 | 18 | -7 | -6 | 7 | 18
O=[N+]([O-])c1ccc(N/N=C/c2sc(N3CCOCC3)nc2-c2ccccc2)c(S(=O)(=O)Nc2ccc(Cl)cc2)c1 | 1 | 54* | -50 | 59* | 34 | 61*
SMILES | HIF-2a block | Peg3 promoter | KKLEB cytotox | TROY NFkB inh | CF NFkB inh | TWEAK Fn14 block
CCOc1ccc(C(=O)NC(=S)Nc2ccccc2OC)cc1[N+](=O)[O-] | 10 | 3 | 11 | 0 | -3 | -8
CC(C)Nc1ncnc2c1cnn2-c1ccc(Cl)cc1 | -118 | -118 | -10 | 64* | 3 | 74*
COC(=O)Cc1c(C)nc2nc[nH]n2c1=O | 11 | 4 | -1 | 7 | -2 | -11
O=C(/C=C\Nc1cccc(F)c1)c1ccc2c(c1)OCO2 | -22 | -36 | -34 | 3 | -6 | 81*
COc1cc(/C=C2\CC/C(=C\c3cc(OC)c(O)c(OC)c3)C2=O)cc(OC)c1O | -30 | 105* | -44 | 29 | 62* | 80*
CC(C)(C)NC(=O)CN(Cc1ccccc1)S(=O)(=O)c1ccccc1 | 14 | 6 | -3 | 4 | 25 | 54*
COc1ccc(-n2c(/C=C3\C(=O)N(C)c4ccccc43)nc3ccccc3c2=O)cc1 | 23 | 21 | -5 | 29 | 7 | 44
Cc1ccnc(NC(=O)Nc2cccc(F)c2)n1 | -143 | -213 | 10 | -60 | -57 | 13
O=C(CCSc1ccccc1)Nc1nc2c(s1)COc1ccccc1-2 | -10 | 54* | -8 | 26 | -24 | -22
Cc1ccc(C(=O)Nc2ccc(Cl)cn2)cc1 | -210 | -110 | -7 | -3 | 21 | 56*
O=C(Nc1cccc(Cl)c1)Nc1nnc(CSCCOc2ccc(Cl)cc2)s1 | 2 | 36 | -26 | 51* | 44 | 50
CC1=C(C(=O)N(C(C)C)C(C)C)CC(CC(=O)NC2CC2)C(=O)N1CCCN1CCCC1=O (configuration not stated) | 2 | 8 | -2 | 75* | -42 | 11
Cc1ccc(NS(=O)(=O)c2ccc(-n3cccn3)cc2)cc1F | 14 | 9 | -20 | 5 | 1 | 20
Cc1nn(-c2ccccn2)c2c1C(c1ccsc1)C1=C(CCCC1=O)N2 (configuration not stated) | 19 | 23 | 1 | 14 | -1 | -3
CCOC(=O)C1=C(c2ccccc2)NC(SCC(=O)Nc2cccc(C)c2)=C(C#N)C1c1ccco1 (configuration not stated) | 13 | 70* | -3 | 16 | 15 | 39
COc1ccc(/C=N/NC(=O)Cn2cnc3ccccc3c2=O)cc1OC | 8 | -12 | 4 | 4 | 11 | -2
O=C(CCl)Nc1cn(-c2ccccc2)nc1-c1ccccc1 | -65 | 84* | -71* | -62 | 46 | 8
COc1ccc2oc(-c3ccccc3)cc(=O)c2c1 | -15 | -44 | -36 | 5 | -13 | 74*
O=C(Cc1n[nH]c(=O)c2ccccc12)N1CCN(S(=O)(=O)c2ccc(F)c(Cl)c2)CC1 | 21 | -6 | 17 | 7 | 2 | 9

Screens deposited in PubChem by Sanford-Burnham Center for Chemical Genomics.
